# In PubChem BioAssay AID720697 (Broad Institute, 2013):
# Potency and affinity values are given separately. Records with an inconclusive call do not appear. Unmarked numbers belong to inactive results.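 Rule for the calls: active = signal loss with fitted half-maximal concentration at or below twice the top valid tested dose in every test run; inconclusive = runs disagree, flat 30 to 70% signal loss, or poor fit; inactive = all runs flat, opposite direction, or potency beyond limit.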
# Assay: general mammalian cell viability loss – inhibitor set, cherry-pick, set 2, cytotoxicity control for miR-122 modulator project, dose response (AID 720697);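 note: 0% = median of neutral control wells and -100% = MG132 positive control wells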
# Details: HEK293T viability, CellTiter-Glo luminescence, 48 h; series mostly up to 26 µM; activity change, negative = cytotoxicity: at the top concentration
row,SMILES,"activity change, negative = cytotoxicity"
1,CCOC(=O)CSc1nnnn1-c1cccc2ccccc12,20.9%
2,CNC(=O)C[C@H]1CC[C@@H]2[C@H](COc3ccc(NC(=O)c4ccc(OC)cc4)cc3C(=O)N2C)O1,61.1%
3,O=C(CN1CCN(c2nc(-c3ccccc3)cs2)CC1)Nc1ccc2c(c1)OCO2,59.5%
4,CCCNC(=O)N1[C@H](CO)[C@H](c2ccc(-c3ccccc3)cc2)[C@@H]1CNC(C)=O,26.7%
5,O=C(NC[C@@H]1N[C@@H](CO)[C@H]1c1ccccc1)C1CCC1,14.5%
6,C[C@H]1CN([C@@H](C)CO)S(=O)(=O)c2ccc(C#CC3CCCCC3)cc2O[C@@H]1CN(C)C,20.7%
7,CO[C@H]1CN(C)C(=O)c2ccc(NS(C)(=O)=O)cc2OC[C@H](C)N(C(=O)CN(C)C)C[C@H]1C,100%
8,CCCNC(=O)N1[C@H](CNC(C)=O)[C@H](c2ccc(C3=CCCC3)cc2)[C@@H]1CO,139%
9,Cn1c(NC(=O)c2ccco2)c(-c2ccccc2Cl)c(=O)c2ccccc21,10.7%
10,CC(C)N(C[C@H]1[C@H](c2ccccc2)[C@@H](CO)N1S(C)(=O)=O)C(=O)CN(C)C,146% [at 23.5 µM]
11,CN1C(=O)c2cc(NS(=O)(=O)c3ccc(Cl)cc3)ccc2OC[C@@H]2O[C@H](CC(=O)N3CCc4ccccc4C3)CC[C@H]21,53%
12,CC(C)CC#Cc1ccc([C@H]2[C@@H](CO)N3CCCCN(S(=O)(=O)Cc4ccccc4)C[C@H]23)cc1,-17.9%
13,CNC(=O)C[C@H]1CC[C@@H]2[C@H](COc3ccc(NC(=O)c4ccccc4OC)cc3C(=O)N2C)O1,-10.4%
14,CCNC(=O)Nc1ccc2c(c1)C(=O)N(C)[C@H]1CC[C@H](CC(=O)NCCOC)O[C@@H]1CO2,-18.8%
15,CCC(=O)N(C)C[C@@H]1[C@@H](c2ccccc2)[C@H](CO)N1Cc1cccnc1,74.1% [at 23.5 µM]
16,Cc1ccccc1NCN1C(=O)C2C3C=CC(C3)C2C1=O (centres undefined),58%
17,O=C(c1ccc(CNc2c(NC3CCCCC3)c(=O)c2=O)cc1)N1CCc2ccccc21,55.6%
18,CC(=O)Nc1ccc2c(c1)C(=O)N(C)[C@@H]1CC[C@@H](CC(=O)NCc3ccc(Cl)cc3)O[C@H]1CO2,102% [at 23.5 µM]
19,CCCNC(=O)C[C@H]1CC[C@H]2[C@@H](COc3ccc(NC(=O)c4cc(F)cc(F)c4)cc3C(=O)N2C)O1,87.8%
20,CN1C(=O)c2cc(NC(=O)c3cccc(F)c3)ccc2OC[C@H]2O[C@@H](CC(=O)NC3CCC3)CC[C@H]21,-34.2%

row,SMILES,"activity change, negative = cytotoxicity"
1,CNC(=O)C[C@H]1CC[C@@H]2[C@@H](COc3ccc(NC(=O)c4cccc(OC)c4)cc3C(=O)N2C)O1,125%
2,CN1C(=O)c2cc(NC(=O)c3cccc(F)c3)ccc2OC[C@H]2O[C@@H](CC(=O)O)CC[C@@H]21,123%
3,C[C@@H]1CN([C@H](C)CO)S(=O)(=O)c2ccc(C3=CCCC3)cc2O[C@@H]1CN(C)C(=O)c1cnccn1,83.8%
4,O=C(NCC(c1cccnc1)N1CCOCC1)NC1CCCCC1 (centres undefined),83.2%
5,C[C@@H]1CN([C@@H](C)CO)S(=O)(=O)c2ccc(-c3ccccc3)cc2O[C@@H]1CN(C)C(=O)c1ccc2c(c1)OCO2,-14.7%
6,CC(=O)N1[C@@H](CO)[C@@H](c2ccccc2)[C@@H]1CNC(=O)CN1CCOCC1,-30.7%
7,CN1C(=O)c2cc(NC(=O)c3cccc(F)c3)ccc2OC[C@@H]2O[C@H](CC(=O)O)CC[C@H]21,24.4%
8,CCC(=O)N1[C@H](CN(C(C)C)S(C)(=O)=O)[C@H](c2ccccc2)[C@@H]1CO,59.8%
9,CC(=O)Oc1ccc2c(c1)C(=O)c1ccccc1CO2,-73.2%
10,COC(=O)C[C@H]1CC[C@@H]2[C@@H](COc3ccc(NC(=O)c4cnccn4)cc3C(=O)N2C)O1,116%
11,O=C(N/N=C/c1ccco1)c1cccc(N2CCCC2=O)c1,34.1%
12,CN1C(=O)c2cc(NC(=O)c3cccs3)ccc2OC[C@H]2O[C@H](CC(=O)NCC(F)(F)F)CC[C@H]21,127%
13,CC(=O)N1[C@H](CN(C)S(=O)(=O)c2ccccc2)[C@H](c2ccccc2)[C@@H]1CO,127%
14,CCCC(=O)Nc1ccc2c(c1)C(=O)N(C)[C@@H]1CC[C@H](CC(=O)NCCOC)O[C@H]1CO2,109%
15,COc1ccc(N2CCN(C(=O)CSc3nnc(CNc4ccccc4)o3)CC2)cc1,72.4%
16,Cc1ccnc(Nc2nc(-c3c(C)nc4sccn34)cs2)c1,-69.2%
17,COc1cccc(CNC(=O)C[C@@H]2CC[C@@H]3[C@@H](COc4ccc(NC(C)=O)cc4C(=O)N3C)O2)c1,111%
18,CCCCC(=O)OCC(=O)c1[nH]c(C)c(C(=O)OCC)c1C,58.2%
19,C[C@H](CO)N1C[C@H](C)[C@H](CN(C)S(=O)(=O)c2cccc(F)c2)Oc2ncc(C#CC3CCCCC3)cc2C1=O,-9.4%
